Here are results for 14 compounds from PubChem BioAssay (Tox21).

Assay [1] can be described thus: qHTS assay to identify small molecule antagonists of the TGF-beta/Smad signaling pathway - cell viability counter screen (AID 1346824). Further: nearly all actives have a fitted effect of over 50% in size. Further: potency means the concentration at half of the fitted maximal effect. The settings on record: SBE-bla HEK293T viability, CellTiter-Glo luminescence; series mostly up to 76.8 µM. In outline: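 Cytotoxicity counter-screen run in the same wells as the beta-lactamase Smad reporter read: CellTiter-Glo luminescence after 30 min at room temperature. HEK 293T SBE-bla cells had 5 hr compound exposure at 37 C with TGF-beta1 (0.25 ng/mL stock).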
In general terms: qHTS replaces the single test concentration by a dilution series.

A short description of assay [2]: qHTS assay to identify small molecule agonists of the TGF-beta/Smad signaling pathway - cell viability counter screen (AID 1346829). Further: nearly all actives have a fitted effect of over 45% in size. Further: potency means the concentration at half of the fitted maximal effect. To be noted: SBE-bla HEK293T viability, CellTiter-Glo luminescence, 5 h; series mostly up to 76.8 µM. A digest of the protocol: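 CellTiter-Glo luminescence readout; SBE-bla HEK 293T cells, overnight plating, compound 5 hr at 37 C/5% CO2, then bla substrate 2 hr RT, then CellTiter-Glo 30 min RT.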

The target in assay [3] is Thyrotropin-releasing hormone receptor (Homo sapiens) (UniProt P34981). The experiment in a line: qHTS assay to identify small molecule antagonists of the thyrotropin-releasing hormone receptor (TRHR) signaling pathway (AID 1346877; active means well fitted inhibition curve with a large enough effect in the repeat runs, not every such curve was filed as active). To be noted: TRHR-HEK293, TRH-induced calcium fluorescence, antagonist mode; series mostly up to 51.3 µM. A digest of the protocol:
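Screening used HEK293 cells engineered with TRHR, with a brief 5 min room-temperature compound exposure preceding addition of TRH to 1 nM. The read-out was kinetic calcium-dye fluorescence, concentration-response from 15 doses in triplicate.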

For assay [4] the target is unchanged. The experiment in a line: qHTS assay to identify small molecule agonists of the thyrotropin-releasing hormone receptor (TRHR) signaling pathway (AID 1346891; calls by dose curve). The settings on record: TRHR-HEK293 calcium fluorescence, agonist mode; series mostly up to 57.6 µM. A digest of the protocol:
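Readout was intracellular calcium fluorescence in TRHR-Hek293 cells. Cells were incubated 18 h, dye-loaded 2 h at 37 °C, and treated with compound in agonist mode.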

Assay [5] is described as follows: Human pregnane X receptor (PXR) small molecule agonists, qHTS cell viability counter screen (AID 1346977). Further: nearly all actives have a fitted effect of over 50% in size. Further: potency means the concentration at half of the fitted maximal effect. The settings on record: PXR-Luc HepG2 viability, CellTiter-Fluor, 24 h; series mostly up to 92.4 µM. A digest of the protocol: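 In each well, the PXR reporter HepG2 line was checked for viability: CellTiter-Fluor reagent added 23hr post-dosing, fluorescence read after 1hr incubation at 37C.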

Assay [6] is described as follows: Caspase-3/7 induction in HepG2 cells by small molecules, qHTS assay (AID 1346978). Further: nearly all actives have a fitted effect of over 15% in size. Further: potency means the concentration at half of the fitted maximal effect. The settings on record: HepG2 caspase-3/7 activation, Caspase-Glo luminescence, 17 h; series mostly up to 92.4 µM. In outline: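 Caspase-3/7 induction was measured by Caspase-Glo 3/7 luminescence (30 min, room temperature) after a 17 hr compound exposure of wild-type HepG2 cells seeded at 2,000 per well and pre-incubated 5 hr.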

A short description of assay [7]: qHTS assay to identify small molecule agonists of the progesterone receptor (PR) signaling pathway - cell viability counter screen (AID 1346799; calls by dose curve; further: nearly all actives have a fitted effect of over 45% in size). The settings on record: PR-UAS-bla HEK293T viability, CellTiter-Glo luminescence, 16 h; series mostly up to 92.4 µM. A digest of the protocol:
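Multiplexed viability read: CellTiter-Glo luminescence, 30 min RT, following LiveBLAzer FRET measurement on PR-UAS-bla HEK293T cells exposed to compounds 16 hr.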

A short description of assay [8]: qHTS assay to identify small molecule agonists of the TGF-beta/Smad signaling pathway (AID 1346859; active means well fitted activation curve with a large enough effect in the signal ratio in the repeat runs, not every such curve was filed as active; the % refers to the signal ratio). To be noted: SBE-bla HEK293T, TGF-beta/Smad beta-lactamase reporter, 5 h; series mostly up to 76.8 µM. In outline:
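Screening used HEK 293T SBE-bla cells at 4,000/well. Test agents: 5 hr, 37 C. Detection: FRET substrate, 2 hr RT, then excitation 405 nm with emissions at 460 and 530 nm.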

Each structure is given as a SMILES string. Values joined by “and” are separate entries in the source; they are usually repeats but may differ in a detail not shown here. Identical values can stand only once. Inconclusive results are not listed. Active and inactive are the calls of the source. Unless noted, the call rests on the fitted dose curve; in most records, active means well fitted curve in the direction sought with a large enough effect in the repeat runs; inconclusive means weak or mixed curves; inactive means no such curve, though single readings can be large; an effect the other way counts as inactive or inconclusive.

Chain of Thyrotropin-releasing hormone receptor (Homo sapiens) (P34981 whole entry, looked up): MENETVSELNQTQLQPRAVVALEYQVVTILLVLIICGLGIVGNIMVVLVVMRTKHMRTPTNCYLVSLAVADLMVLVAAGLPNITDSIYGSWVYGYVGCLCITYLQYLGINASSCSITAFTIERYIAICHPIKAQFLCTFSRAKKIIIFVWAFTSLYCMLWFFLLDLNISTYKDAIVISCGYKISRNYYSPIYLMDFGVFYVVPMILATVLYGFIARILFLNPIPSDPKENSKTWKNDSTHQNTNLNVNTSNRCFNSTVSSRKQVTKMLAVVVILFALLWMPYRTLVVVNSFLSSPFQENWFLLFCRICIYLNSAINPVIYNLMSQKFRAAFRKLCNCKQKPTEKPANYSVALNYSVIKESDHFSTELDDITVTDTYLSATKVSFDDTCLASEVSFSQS

As for `O=C(Nc1cccc(Cl)c1)OCC#CCCl`, the Potency result in assay [1], in assay [2], in assay [3], in assay [4] and in assay [6] was “inactive” each time. The Potency in assay [5] was 54.5 µM (active).

`CC[C@@]1(O)C(=O)OCc2c1cc1n(c2=O)Cc2cc3c(CN(C)C)c(O)ccc3nc2-1`: the Potency result in assay [1] and in assay [2] was “inactive” in each case. Besides, the Potency in assay [6] was 4.22 µM (active).

Take `Cc1cc2c(cc1C(F)(F)F)N(C(=O)Nc1ccc(Oc3cccnc3C)nc1)CC2`: the Potency result in assay [7], in assay [2] and in assay [6] was “inactive” each time. Also, in assay [5], the Potency is 43.9 µM (active).

With `CCCC(c1cc(C(C)(C)C)c(O)cc1C)c1cc(C(C)(C)C)c(O)cc1C`, the Potency in assay [1] was 24.8 µM (active); in assay [2] it was 24.8 µM (active); in assay [5], 17.4 µM (active); in assay [6], 24.6 µM (active). In addition, the Potency entry in assay [3] and in assay [4] was “inactive” each time.

Consider `CC1(C)CCC(C)(C)c2cc(C(=O)Nc3ccc(C(=O)O)cc3)ccc21`, for which the Potency entry in assay [1], in assay [2], in assay [3], in assay [4] and in assay [5] was “inactive” throughout.

Take `Nc1c2ccccc2nc2ccccc12`: the Potency entry in assay [1] and in assay [2] was “inactive” throughout. Besides, in assay [6], the Potency was 21.4 µM (active) and 11.9 µM (active).

Turning to `N/C(=N\N=C\c1ccc(Cl)cc1)N/N=C/c1ccc(Cl)cc1`, the Potency result in assay [1], in assay [8], in assay [3], in assay [4] and in assay [6] was “inactive” throughout.

As to `[Cl][Au]([Cl])[Cl]`, the Potency result in assay [1], in assay [3], in assay [4] and in assay [6] was “inactive” each time. In addition, the Potency in assay [2] was 54.9 µM (active); in assay [5], 13.7 µM (active).

`O=c1cc(-c2ccc(O)cc2)oc2cc(O)cc(O)c12`: the Potency result in assay [1], in assay [2], in assay [8], in assay [3], in assay [4] and in assay [6] was “inactive” throughout. In assay [5], the Potency is 39.8 µM (active) and 27.3 µM (active).

Consider `O=[N+]([O-])c1cc([N+](=O)[O-])c2ccc(S(=O)(=O)O)cc2c1O`, for which the Potency result in assay [7] and in assay [2] was “inactive” each time. The Potency in assay [5] is 27.1 µM (active).

Regarding `CNc1ccc(O)cc1`, the Potency result in assay [3], in assay [4] and in assay [6] was “inactive” each time. In assay [5], the Potency was 61 µM (active).

`CCCCC(CC)CN=C(N)NC(N)=NCCCCCCN=C(N)NC(N)=NCC(CC)CCCC` (configuration not stated): the Potency in assay [1] is 19 µM (active); in assay [2], 23.9 µM (active); in assay [5], 16.8 µM (active). The Potency result in assay [3], in assay [4] and in assay [6] was “inactive” each time.

In the case of `O=c1c(-c2ccccc2)c1-c1ccccc1`, the Potency result in assay [7], in assay [2], in assay [8], in assay [3] and in assay [4] was “inactive” in each case. Also, in assay [5], the Potency was 26.6 µM (active).

Regarding `COCCCC/C(=N\OCCN)c1ccc(C(F)(F)F)cc1`, the Potency result in assay [2], in assay [8] and in assay [6] was “inactive” each time.
